Source: PubChem BioAssay (NCI)
Several values for one entry are separate records, joined by “and”; a condition that tells them apart may be missing. Identical values can stand only once. The panel holds about 83,000 compounds, 20% with a hit somewhere; the sample as a whole holds those more often.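 Step 1: grow cells in 96-well plates. Step 2: add test compound at a single concentration. Step 3: incubate 48 h. Step 4: record percent growth.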 Activity calls are given as the source filed them. How the source made its calls: active means growth percent below 10; inactive means the rest.

Experiments:
Assay in all cases: NCI-60 one-dose screen, 48 h (100 = growth as untreated, 0 = no growth, -100 = all killed)
SK-MEL-2 melanoma = tested on: SK-MEL-2 melanoma
EKVX NSCLC = conditions: 10 µM unless noted
SN12C renal = tested on: SN12C renal
UO-31 renal = tested on: UO-31 renal
TK-10 renal = tested on: TK-10 renal
ACHN renal = tested on: ACHN renal
CAKI-1 renal = tested on: CAKI-1 renal
A498 renal = tested on: A498 renal
CCRF-CEM leukemia = tested on: CCRF-CEM leukemia
MOLT-4 leukemia = tested on: MOLT-4 leukemia
SR leukemia = conditions: 10 µM unless noted
RPMI-8226 leukemia = tested on: RPMI-8226 leukemia
OVCAR-8 ovarian = conditions: 10 µM unless noted
IGROV1 ovarian = tested on: IGROV1 ovarian
OVCAR-3 ovarian = conditions: 10 µM unless noted
HS 578T breast = tested on: HS 578T breast
NCI/ADR-RES ovarian = tested on: NCI/ADR-RES ovarian
SK-OV-3 ovarian = tested on: SK-OV-3 ovarian
OVCAR-5 ovarian = tested on: OVCAR-5 ovarian
OVCAR-4 ovarian = conditions: 10 µM unless noted

Which growth (SK-MEL-2 melanoma; 10 µM unless noted) does the source give for `COC(=O)Nc1nc2ccc(C(=O)c3ccccc3)cc2[nH]1` here?
The growth was 44.1% (inactive) and 45.4% (inactive) and -21.7% (active).

What about the growth (EKVX NSCLC) of the same molecule?
The growth was 60.4% (inactive) and 39% (inactive) and 21.6% (inactive).

What about the growth (SN12C renal; 10 µM unless noted) of the same molecule?
Its growth is 54.9% (inactive) and 28.7% (inactive) and 58.1% (inactive).

And the growth (UO-31 renal; 10 µM unless noted)?
Its growth is 48% (inactive) and 38.3% (inactive) and 25.3% (inactive).

What about the growth (TK-10 renal; 10 µM unless noted) of the same molecule?
The growth was 65% (inactive) and 75.9% (inactive) and 44.6% (inactive).

And the growth (ACHN renal; 10 µM unless noted)?
Its growth is 48.3% (inactive) and 54.2% (inactive).

And the growth (CAKI-1 renal; 10 µM unless noted)?
Its growth is 48.8% (inactive) and 27.1% (inactive) and 15% (inactive).

And the growth (A498 renal; 10 µM unless noted)?
Its growth is 13.9% (inactive) and 14.6% (inactive) and -12.2% (active).

And the growth (CCRF-CEM leukemia; 10 µM unless noted)?
Its growth is 15.7% (inactive) and -14.1% (active) and 1.15% (active).

What about the growth (MOLT-4 leukemia; 10 µM unless noted) of the same molecule?
The growth was 19.3% (inactive) and 7.52% (active) and 7.55% (active).

And the growth (SR leukemia)?
The growth was 19.8% (inactive) and 2.51% (active).

What about the growth (RPMI-8226 leukemia; 10 µM unless noted) of the same molecule?
The growth was 45.5% (inactive) and -31.7% (active).

What about the growth (OVCAR-8 ovarian) of the same molecule?
Its growth is 22% (inactive) and 20.6% (inactive) and 22.1% (inactive).

What about the growth (IGROV1 ovarian; 10 µM unless noted) of the same molecule?
Its growth is 43.2% (inactive) and 13.7% (inactive) and -39.8% (active).

What about the growth (OVCAR-3 ovarian) of the same molecule?
Its growth is -50.1% (active) and -60.4% (active) and -59.4% (active).

And the growth (HS 578T breast; 10 µM unless noted)?
The growth was 35.5% (inactive) and 15.8% (inactive) and 21.6% (inactive).

And the growth (NCI/ADR-RES ovarian; 10 µM unless noted)?
The growth was -28.8% (active) and 4.68% (active) and -3.41% (active).

What does the source list for `O=C(O)c1ccc2c3c(ncnc13)-c1ccccc1C2=O`?
growth (SK-MEL-2 melanoma; 10 µM unless noted): 88.4% (inactive); growth (EKVX NSCLC): 103% (inactive); growth (SN12C renal; 10 µM unless noted): 48.7% (inactive); growth (UO-31 renal; 10 µM unless noted): 62.7% (inactive); growth (TK-10 renal; 10 µM unless noted): 120% (inactive); growth (ACHN renal; 10 µM unless noted): 73.8% (inactive); growth (CAKI-1 renal; 10 µM unless noted): 111% (inactive); growth (A498 renal; 10 µM unless noted): -2.38% (active); growth (CCRF-CEM leukemia; 10 µM unless noted): 77.9% (inactive); growth (MOLT-4 leukemia; 10 µM unless noted): 96.3% (inactive); growth (SR leukemia): 98.4% (inactive); growth (RPMI-8226 leukemia; 10 µM unless noted): 87.1% (inactive); growth (OVCAR-8 ovarian): 79.9% (inactive); growth (SK-OV-3 ovarian; 10 µM unless noted): 98% (inactive); growth (IGROV1 ovarian; 10 µM unless noted): 83.4% (inactive); growth (NCI/ADR-RES ovarian; 10 µM unless noted): 76.9% (inactive)

Which growth (SK-MEL-2 melanoma; 10 µM unless noted) does the source give for `Oc1c(Br)c(Br)c(O)c(Br)c1Br` here?
Its growth is 104% (inactive).

What about the growth (EKVX NSCLC) of the same molecule?
The growth was 112% (inactive).

And the growth (SN12C renal; 10 µM unless noted)?
The growth was 113% (inactive).

And the growth (UO-31 renal; 10 µM unless noted)?
Its growth is -80.4% (active).

What about the growth (TK-10 renal; 10 µM unless noted) of the same molecule?
Its growth is 42.6% (inactive).

What about the growth (ACHN renal; 10 µM unless noted) of the same molecule?
Its growth is -33.2% (active).

What about the growth (CAKI-1 renal; 10 µM unless noted) of the same molecule?
Its growth is 92.5% (inactive).

What about the growth (A498 renal; 10 µM unless noted) of the same molecule?
The growth was 127% (inactive).

And the growth (CCRF-CEM leukemia; 10 µM unless noted)?
Its growth is 15.8% (inactive).

And the growth (MOLT-4 leukemia; 10 µM unless noted)?
Its growth is 42.6% (inactive).

And the growth (SR leukemia)?
Its growth is 63.2% (inactive).

What about the growth (RPMI-8226 leukemia; 10 µM unless noted) of the same molecule?
The growth was 104% (inactive).

And the growth (OVCAR-8 ovarian)?
Its growth is 102% (inactive).

And the growth (OVCAR-5 ovarian; 10 µM unless noted)?
The growth was 129% (inactive).

What about the growth (OVCAR-4 ovarian) of the same molecule?
Its growth is 68.7% (inactive).

And the growth (SK-OV-3 ovarian; 10 µM unless noted)?
Its growth is 156% (inactive).

What about the growth (IGROV1 ovarian; 10 µM unless noted) of the same molecule?
Its growth is 115% (inactive).

What about the growth (OVCAR-3 ovarian) of the same molecule?
Its growth is 5.11% (active).

What about the growth (HS 578T breast; 10 µM unless noted) of the same molecule?
Its growth is 144% (inactive).

And the growth (NCI/ADR-RES ovarian; 10 µM unless noted)?
Its growth is 102% (inactive).

With `O=C(O)c1c(Cl)c(Cl)c(Cl)c(Cl)c1-c1c2cc(I)c(=O)c(I)c-2oc2c(I)c(O)c(I)cc12` as the molecule, how does the growth (SK-MEL-2 melanoma; 10 µM) read?
Its growth is 110% (inactive) and 108% (inactive) and 73.8% (inactive).

And the growth (SK-MEL-2 melanoma; 100 µM)?
The growth was -40.2% (active).

And the growth (SN12C renal; 10 µM)?
The growth was 99.1% (inactive) and 95.2% (inactive) and 98.3% (inactive).

What about the growth (SN12C renal; 100 µM) of the same molecule?
The growth was 2.38% (active).

And the growth (UO-31 renal; 10 µM)?
Its growth is 102% (inactive) and 72.9% (inactive) and 84% (inactive).

What about the growth (UO-31 renal; 100 µM) of the same molecule?
Its growth is 49.8% (inactive).

And the growth (TK-10 renal; 10 µM)?
Its growth is 108% (inactive) and 116% (inactive) and 84.5% (inactive).

And the growth (TK-10 renal; 100 µM)?
Its growth is 36.6% (inactive).

What about the growth (ACHN renal; 10 µM) of the same molecule?
The growth was 100% (inactive) and 98.7% (inactive) and 89.6% (inactive).

What about the growth (ACHN renal; 100 µM) of the same molecule?
Its growth is -80.7% (active).

And the growth (CAKI-1 renal; 10 µM)?
Its growth is 107% (inactive) and 102% (inactive) and 90% (inactive).

And the growth (CAKI-1 renal; 100 µM)?
Its growth is 42.9% (inactive).

What about the growth (A498 renal; 10 µM) of the same molecule?
The growth was 300% (inactive) and 106% (inactive).

And the growth (A498 renal; 100 µM)?
Its growth is 37.1% (inactive).

What about the growth (CCRF-CEM leukemia; 10 µM) of the same molecule?
Its growth is 104% (inactive) and 101% (inactive) and 51.4% (inactive).

What about the growth (CCRF-CEM leukemia; 100 µM) of the same molecule?
Its growth is -30.2% (active).

What about the growth (MOLT-4 leukemia; 10 µM) of the same molecule?
The growth was 110% (inactive) and 106% (inactive) and 91.4% (inactive).

What about the growth (MOLT-4 leukemia; 100 µM) of the same molecule?
Its growth is -50.2% (active).

What about the growth (SR leukemia) of the same molecule?
The growth was 97.9% (inactive).

What about the growth (RPMI-8226 leukemia; 10 µM) of the same molecule?
The growth was 114% (inactive) and 90.6% (inactive) and 31.5% (inactive).

What about the growth (RPMI-8226 leukemia; 100 µM) of the same molecule?
The growth was 24.3% (inactive).

What about the growth (OVCAR-5 ovarian; 10 µM) of the same molecule?
The growth was 107% (inactive) and 98.5% (inactive) and 104% (inactive).

And the growth (OVCAR-5 ovarian; 100 µM)?
The growth was -42.9% (active).

And the growth (IGROV1 ovarian; 10 µM)?
Its growth is 105% (inactive) and 80.5% (inactive) and -7.13% (active).

And the growth (IGROV1 ovarian; 100 µM)?
The growth was 5.19% (active).

What about the growth (NCI/ADR-RES ovarian; 10 µM) of the same molecule?
Its growth is 103% (inactive) and 98% (inactive) and 109% (inactive).

What about the growth (NCI/ADR-RES ovarian; 100 µM) of the same molecule?
The growth was 10.7% (inactive).

`O=C(Nc1c(Cl)cccc1Cl)Oc1cccc2cccnc12` was tested. Which growth (SK-MEL-2 melanoma; 10 µM) did it give?
The growth was 79.8% (inactive).

What about the growth (SK-MEL-2 melanoma; 100 µM) of the same molecule?
Its growth is 25.9% (inactive).

What about the growth (SN12C renal; 10 µM) of the same molecule?
The growth was 53.9% (inactive).

And the growth (SN12C renal; 100 µM)?
The growth was 33.1% (inactive).

What about the growth (UO-31 renal; 10 µM) of the same molecule?
The growth was 17% (inactive).

What about the growth (UO-31 renal; 100 µM) of the same molecule?
The growth was 6.51% (active).

What about the growth (TK-10 renal; 10 µM) of the same molecule?
The growth was 58.8% (inactive).

And the growth (TK-10 renal; 100 µM)?
The growth was 22.4% (inactive).

And the growth (ACHN renal; 10 µM)?
Its growth is 38.8% (inactive).

What about the growth (ACHN renal; 100 µM) of the same molecule?
The growth was 12.1% (inactive).

And the growth (CAKI-1 renal; 10 µM)?
Its growth is -9.81% (active).

What about the growth (CAKI-1 renal; 100 µM) of the same molecule?
The growth was 16.8% (inactive).

What about the growth (A498 renal; 10 µM) of the same molecule?
Its growth is 98.2% (inactive).

What about the growth (A498 renal; 100 µM) of the same molecule?
The growth was 94.5% (inactive).

What about the growth (CCRF-CEM leukemia; 10 µM unless noted) of the same molecule?
Its growth is 8.09% [100 µM] (active).

What about the growth (MOLT-4 leukemia; 10 µM) of the same molecule?
Its growth is 16.6% (inactive).

And the growth (MOLT-4 leukemia; 100 µM)?
The growth was 8.36% (active).

And the growth (SR leukemia)?
Its growth is 5.64% [100 µM] (active).

What about the growth (RPMI-8226 leukemia; 10 µM) of the same molecule?
The growth was 45.7% (inactive).

And the growth (RPMI-8226 leukemia; 100 µM)?
The growth was 2.58% (active).

What about the growth (OVCAR-5 ovarian; 10 µM) of the same molecule?
Its growth is 103% (inactive).

What about the growth (OVCAR-5 ovarian; 100 µM) of the same molecule?
The growth was 34.1% (inactive).

What about the growth (SK-OV-3 ovarian; 10 µM) of the same molecule?
Its growth is 65.4% (inactive).

What about the growth (SK-OV-3 ovarian; 100 µM) of the same molecule?
The growth was 18% (inactive).

And the growth (IGROV1 ovarian; 10 µM)?
Its growth is 27% (inactive).

What about the growth (IGROV1 ovarian; 100 µM) of the same molecule?
The growth was 14.4% (inactive).

And the growth (HS 578T breast; 10 µM)?
Its growth is 90.6% (inactive).

What about the growth (HS 578T breast; 100 µM) of the same molecule?
The growth was 46.6% (inactive).

What about the growth (NCI/ADR-RES ovarian; 10 µM) of the same molecule?
The growth was 13.5% (inactive).

And the growth (NCI/ADR-RES ovarian; 100 µM)?
The growth was 3.5% (active).
